Test results published in PubChem BioAssay (EPA / NIEHS).
Inconclusive results are not listed. Active and inactive are the calls of the source. How the source made its calls, unless noted: active means hit-call score of the fitted dose curve at least 0.9, where 1 is the maximum; inconclusive means response in the unintended direction; inactive means score below 0.9.

Legend:
[1] = ATG_TAL_CIS: Attagene CIS-FACTORIAL HepG2 Assay for human TAL Basal Promoter (AID 2282966; active means hit-call score of the fitted dose curve at least 0.9, where 1 is the maximum; inactive means score below 0.9;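 further: background control endpoint measuring basal TAL promoter reporter mRNA not a specific factor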); conditions: HepG2 Attagene cis-factorial TAL promoter reporter; actives raise or lower the signal
Method in brief: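 HepG2, transient MRTU transfection, 24 h compound exposure; RNA → oligo(dT) RT → PCR → 6-FAM primer extension → HpaI digest → CE fluorescence. Bidirectional curve fit vs DMSO. Background-control readout.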

[2] = ATG_TGFb_CIS: Attagene CIS-FACTORIAL HepG2 Assay for human Transforming Growth Factor (TGF) (AID 2282967; active means hit-call score of the fitted dose curve at least 0.9, where 1 is the maximum; inactive means score below 0.9); conditions: HepG2 Attagene CIS TGFb reporter, mRNA transcription; actives raise or lower the signal
Method in brief: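 Multiplexed cis-reporter HepG2 system, 24 h treatment; mRNA induction read by fluorescence after RT-PCR and CE; DMSO negative control, bidirectional curve fitting.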

[3] = ATG_VDRE_CIS: Attagene CIS-FACTORIAL HepG2 Assay for human Vitamin D Receptor Element (VDRE) (AID 2282968; active means hit-call score of the fitted dose curve at least 0.9, where 1 is the maximum; inactive means score below 0.9); conditions: HepG2 VDRE cis-reporter transcription, actives raise or lower the signal
Method in brief: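 Transient MRTU transfection of HepG2, 24 h compound exposure. Readout: reporter transcripts via RT-PCR and capillary electrophoresis, fluorescence. Bidirectional fit vs DMSO.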

[4] = molecular target: Estrogen receptor (Homo sapiens) (UniProt P03372); test: ATG_ERa_TRANS: Attagene TRANS-FACTORIAL HepG2 Assay for human Estrogen Receptor alpha (ERa) (AID 2282970); conditions: HepG2 Attagene TRANS ERa GAL4 reporter, mRNA
Method in brief: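 Reporter mRNA induction after 24 hours, detected by fluorescent RT-PCR and capillary electrophoresis, gives the read-out. Cells are HepG2 transiently transfected with GAL4-UAS reporter transcription units responding to chimeric NR-Gal4. Activity is taken as gain of signal over DMSO baseline.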

[5] = molecular target: X-box-binding protein 1 (Homo sapiens) (UniProt P17861); test: ATG_Xbp1_CIS: Attagene CIS-FACTORIAL HepG2 Assay for human X-box Binding Protein 1 (XBP1) (AID 2282972; active means hit-call score of the fitted dose curve at least 0.9, where 1 is the maximum; inactive means score below 0.9); conditions: HepG2 XBP1 cis-element reporter, Attagene multiplex; actives raise or lower the signal
Method in brief: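 Multiplexed cis-reporter readout in transfected HepG2 liver cells. Exposure lasted 24 hours. Activity in either direction was fitted against DMSO as negative control and baseline.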

[6] = ATG_M_19_TRANS: Attagene TRANS-FACTORIAL HepG2 Assay for M19 Transcription Factor (Internal Marker) (AID 2282974); conditions: HepG2 Attagene TRANS-FACTORIAL M19 internal marker reporter
Method in brief: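 Gain-of-signal in reporter mRNA, relative to DMSO, was scored from capillary electrophoresis fluorescence. HepG2 cells carried transiently transfected multiple reporter transcription units and were incubated with test chemicals for 24 h.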

[7] = molecular target: Glucocorticoid receptor (Homo sapiens) (UniProt P04150); test: ATG_GR_TRANS: Attagene TRANS-FACTORIAL HepG2 Assay for human Glucocorticoid Receptor (GR) (AID 2282978); conditions: HepG2 Attagene TRANS GR reporter, mRNA transcription;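 further: activators score as hits since higher reporter transcript over DMSO is fitted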
Method in brief: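 HepG2 transient transfection, multiple reporter units, GAL4-UAS under NR-GAL4 chimera control. 24 h treatment. Reporter mRNA by RT-PCR/CE fluorescence, DMSO as negative control.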

[8] = molecular target: Bile acid receptor (Homo sapiens) (UniProt Q96RI1); test: ATG_FXR_TRANS: Attagene TRANS-FACTORIAL HepG2 Assay for Farnesoid X Receptor (FXR) (AID 2282979); conditions: HepG2 Attagene TRANS FXR-GAL4 reporter transcription;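 further: hits raise reporter mRNA above DMSO so AC50 marks FXR activation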
Method in brief: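 Read-out: fluorescent reporter transcripts quantified by capillary electrophoresis after RT-PCR of total RNA. Source cells were HepG2 transiently carrying chimeric NR-GAL4 plus GAL4-UAS reporter units, dosed 24 h. Activity fitted upward relative to DMSO baseline.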

[9] = ATG_M_32_TRANS: Attagene TRANS-FACTORIAL HepG2 Assay for M32 Transcription Factor (Internal Marker) (AID 2282984); conditions: HepG2 Attagene TRANS M32 internal marker reporter;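 further: transcript level of a background control reporter unit measured by RT-PCR and capillary electrophoresis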
Method in brief: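 Read-out: fluorescent reporter cDNA fragments resolved by capillary electrophoresis after RT-PCR of total RNA. Transfected HepG2 cells were exposed to chemical for 24 h. Activity scored in the positive direction relative to DMSO.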

[10] = molecular target: Nuclear receptor subfamily 4 group A member 2 (Homo sapiens) (UniProt P43354); test: ATG_NURR1_TRANS: Attagene TRANS-FACTORIAL HepG2 Assay for human Nuclear Receptor Related Protein 1 (NURR1) (AID 2282985); conditions: HepG2 Attagene TRANS reporter, mRNA readout
Method in brief: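 Read-out: reporter mRNA induction by RT-PCR plus capillary electrophoresis with fluorescence detection, after 24 h dosing of transfected HepG2 cells. Exogenous NR-Gal4 chimera activity drives GAL4-UAS reporter; activity fitted upward versus DMSO.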

[11] = molecular target: Transcriptional activator Myb (Homo sapiens) (UniProt P10242); test: ATG_Myb_CIS: Attagene CIS-FACTORIAL HepG2 Assay for human Myeloblastosis (Myb) Proto-Oncogene Transcription Factor (AID 2282986; active means hit-call score of the fitted dose curve at least 0.9, where 1 is the maximum; inactive means score below 0.9); conditions: HepG2 Attagene CIS-FACTORIAL Myb reporter transcription; actives raise or lower the signal
Method in brief: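 Multiplexed cis-reporter system in HepG2: transient transfection, 24 h treatment, mRNA readout by RT-PCR and capillary electrophoresis. Both increases and decreases are scored versus DMSO negative control.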

[12] = molecular target: Nuclear respiratory factor 1 (Homo sapiens) (UniProt Q16656); test: ATG_NRF1_CIS: Attagene CIS-FACTORIAL HepG2 Assay for human Nuclear Respiratory Factor 1 (NRF1) Orphan Gene (AID 2282987; active means hit-call score of the fitted dose curve at least 0.9, where 1 is the maximum; inactive means score below 0.9); conditions: HepG2 NRF1 cis-element reporter, Attagene multiplex; actives raise or lower the signal
Method in brief: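 Endogenous factor activity was captured via cis-element-driven reporter transcripts in HepG2 cells. Following 24 h chemical treatment, transcripts were quantified by RT-PCR and capillary electrophoresis.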

[13] = molecular target: Steroid hormone receptor ERR1 (Homo sapiens) (UniProt P11474); test: ATG_ERRa_TRANS: Attagene TRANS-FACTORIAL HepG2 Assay for human Estrogen-Related Receptor alpha (ERRa) (AID 2282971); conditions: HepG2 Attagene TRANS reporter, ERRa transactivation
Method in brief: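 Transfected HepG2, 24 h dosing, ERRa-Gal4 chimera driving GAL4-UAS reporter. Readout: reporter mRNA via RT-PCR plus capillary electrophoresis (fluorescence). Positive direction vs DMSO control.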

[14] = molecular target: Oxysterols receptor LXR-beta (Homo sapiens) (UniProt P55055); test: ATG_LXRb_TRANS: Attagene TRANS-FACTORIAL HepG2 Assay for human Liver X Receptor beta (LXRb) (AID 2282981); conditions: HepG2 Attagene TRANS GAL4-LXRb reporter, mRNA
Method in brief: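 Readout: fluorescent reporter mRNA fragments resolved by capillary electrophoresis after RT-PCR. System: transiently transfected human HepG2, exogenous LXRb-Gal4 chimera driving GAL4-UAS reporter, 24 h dosing. Activity fitted upward against DMSO baseline.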

[15] = molecular target: Hepatocyte nuclear factor 4-alpha (Homo sapiens) (UniProt P41235); test: ATG_HNF4a_TRANS: Attagene TRANS-FACTORIAL HepG2 Assay for human Hepatocyte Nuclear Factor 4 alpha (HNF4a) (AID 2282982); conditions: HepG2 HNF4a transactivation reporter, mRNA readout
Method in brief: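 Transient MRTU transfection of HepG2, 24 h dosing. Readout: reporter mRNA via RT-PCR + capillary electrophoresis, fluorescence; activity fit upward relative to DMSO control.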

[16] = ATG_M_06_TRANS: Attagene TRANS-FACTORIAL HepG2 Assay for M06 Transcription Factor (Internal Marker) (AID 2282983); conditions: HepG2 Attagene TRANS M06 internal marker reporter
Method in brief: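 Read-out: fluorescent reporter cDNA fragments resolved by capillary electrophoresis after RT-PCR and HpaI cut. Source cells were HepG2 carrying transfected multi-reporter GAL4 constructs, dosed 24 h. Increase over DMSO control analysed.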

[17] = molecular target: Estrogen-related receptor gamma (Homo sapiens) (UniProt P62508); test: ATG_ERRg_TRANS: Attagene TRANS-FACTORIAL HepG2 Assay for human Estrogen-Related Receptor gamma (ERRg) (AID 2282977); conditions: HepG2 Attagene TRANS reporter, ERRg transactivation;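 further: hits increase reporter signal over DMSO so potencies reflect activators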
Method in brief: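 Readout: fluorescent reporter-mRNA fragments resolved by capillary electrophoresis after RT-PCR and HpaI cut. Cells: transiently transfected HepG2 carrying GAL4-UAS reporters driven by exogenous NR-Gal4 chimeras, dosed 24 h. Activity fitted upward relative to DMSO baseline.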

[18] = molecular target: Oxysterols receptor LXR-alpha (Homo sapiens) (UniProt Q13133); test: ATG_LXRa_TRANS: Attagene TRANS-FACTORIAL HepG2 Assay for human Liver X Receptor alpha (LXRa) (AID 2282980); conditions: HepG2 Attagene TRANS reporter, LXRa transactivation
Method in brief: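 Read-out: reporter transcript levels by RT-PCR plus capillary electrophoresis, fluorescence intensity. Transiently transfected HepG2, exogenous NR-GAL4 chimera, GAL4-UAS reporters; 24 h compound exposure. Activity = increase over DMSO negative control.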

[19] = ATG_GAL4_TRANS: Attagene TRANS-FACTORIAL HepG2 Assay for GAL4 (Internal Marker) (AID 2282976); conditions: HepG2 Attagene TRANS GAL4 internal marker reporter
Method in brief: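 RT-PCR/capillary electrophoresis readout of reporter mRNA. HepG2, transient MRTU transfection (GAL4-UAS reporters), 24 h compound exposure. Background-control endpoint, positive direction vs DMSO baseline.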

Measured: AC50

Hepatocyte nuclear factor 4-alpha (Homo sapiens), sequence (P41235 whole entry, looked up): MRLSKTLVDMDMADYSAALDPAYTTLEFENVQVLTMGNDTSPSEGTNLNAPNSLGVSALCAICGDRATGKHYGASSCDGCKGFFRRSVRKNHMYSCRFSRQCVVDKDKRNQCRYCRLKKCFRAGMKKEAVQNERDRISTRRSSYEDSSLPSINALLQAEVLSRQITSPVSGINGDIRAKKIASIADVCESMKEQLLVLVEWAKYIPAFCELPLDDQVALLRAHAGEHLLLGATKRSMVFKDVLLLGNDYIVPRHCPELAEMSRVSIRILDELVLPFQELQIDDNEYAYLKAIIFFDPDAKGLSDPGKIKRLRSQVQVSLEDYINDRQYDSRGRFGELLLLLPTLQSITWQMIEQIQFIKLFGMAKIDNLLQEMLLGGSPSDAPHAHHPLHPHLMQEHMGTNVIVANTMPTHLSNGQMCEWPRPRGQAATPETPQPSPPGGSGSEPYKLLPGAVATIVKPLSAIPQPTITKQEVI
Estrogen receptor (Homo sapiens), sequence (P03372 whole entry, looked up, the tested form may be a part): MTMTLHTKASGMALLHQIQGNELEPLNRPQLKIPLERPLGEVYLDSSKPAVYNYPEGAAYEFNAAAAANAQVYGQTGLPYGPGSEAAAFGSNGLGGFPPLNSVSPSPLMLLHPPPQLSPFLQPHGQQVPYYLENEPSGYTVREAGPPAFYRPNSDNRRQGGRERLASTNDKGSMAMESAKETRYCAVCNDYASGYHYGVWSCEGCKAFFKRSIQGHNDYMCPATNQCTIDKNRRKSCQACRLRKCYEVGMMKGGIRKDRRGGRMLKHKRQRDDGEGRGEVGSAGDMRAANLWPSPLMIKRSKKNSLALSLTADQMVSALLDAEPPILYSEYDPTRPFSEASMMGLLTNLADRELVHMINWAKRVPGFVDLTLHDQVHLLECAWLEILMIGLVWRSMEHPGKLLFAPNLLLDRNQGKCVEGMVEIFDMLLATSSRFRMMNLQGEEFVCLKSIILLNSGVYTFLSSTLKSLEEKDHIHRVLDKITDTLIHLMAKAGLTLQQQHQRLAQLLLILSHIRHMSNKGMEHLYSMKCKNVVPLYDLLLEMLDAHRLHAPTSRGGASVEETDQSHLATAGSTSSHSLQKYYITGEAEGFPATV
Glucocorticoid receptor (Homo sapiens), sequence (P04150 whole entry, looked up, the tested form may be a part): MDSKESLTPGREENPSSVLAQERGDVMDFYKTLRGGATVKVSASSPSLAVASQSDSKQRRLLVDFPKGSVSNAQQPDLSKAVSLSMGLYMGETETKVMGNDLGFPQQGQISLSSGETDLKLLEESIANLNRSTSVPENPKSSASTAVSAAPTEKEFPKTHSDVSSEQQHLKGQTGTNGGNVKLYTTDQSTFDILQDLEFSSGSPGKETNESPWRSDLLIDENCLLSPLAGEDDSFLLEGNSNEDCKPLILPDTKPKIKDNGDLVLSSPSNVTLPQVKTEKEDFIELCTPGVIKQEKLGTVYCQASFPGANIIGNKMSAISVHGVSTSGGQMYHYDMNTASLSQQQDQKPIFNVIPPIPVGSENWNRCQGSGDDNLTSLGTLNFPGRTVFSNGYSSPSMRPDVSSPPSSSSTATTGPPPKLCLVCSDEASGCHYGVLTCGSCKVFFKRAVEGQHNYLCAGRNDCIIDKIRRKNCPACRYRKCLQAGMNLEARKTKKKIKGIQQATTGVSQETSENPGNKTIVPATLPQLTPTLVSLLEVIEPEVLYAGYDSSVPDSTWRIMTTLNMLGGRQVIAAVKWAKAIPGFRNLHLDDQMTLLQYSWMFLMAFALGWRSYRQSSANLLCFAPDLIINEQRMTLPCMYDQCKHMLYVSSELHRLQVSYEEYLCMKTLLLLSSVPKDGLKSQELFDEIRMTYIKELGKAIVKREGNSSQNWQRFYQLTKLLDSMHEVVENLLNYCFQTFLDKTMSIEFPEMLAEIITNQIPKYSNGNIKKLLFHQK
Nuclear respiratory factor 1 (Homo sapiens), sequence (Q16656 whole entry, looked up): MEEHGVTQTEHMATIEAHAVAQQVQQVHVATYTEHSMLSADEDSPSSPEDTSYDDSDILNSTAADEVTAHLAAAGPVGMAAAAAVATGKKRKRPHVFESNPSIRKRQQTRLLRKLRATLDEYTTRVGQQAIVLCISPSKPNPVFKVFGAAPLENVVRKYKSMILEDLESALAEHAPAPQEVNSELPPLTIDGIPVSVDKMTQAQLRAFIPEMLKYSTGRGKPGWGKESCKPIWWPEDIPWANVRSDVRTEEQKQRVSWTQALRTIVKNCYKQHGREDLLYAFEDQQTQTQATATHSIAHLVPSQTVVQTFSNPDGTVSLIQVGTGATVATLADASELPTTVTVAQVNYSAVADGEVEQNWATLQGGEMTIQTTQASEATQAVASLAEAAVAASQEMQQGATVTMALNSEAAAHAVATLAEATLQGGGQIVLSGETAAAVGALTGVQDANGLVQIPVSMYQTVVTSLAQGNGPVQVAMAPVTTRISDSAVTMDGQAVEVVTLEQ
Oxysterols receptor LXR-beta (Homo sapiens), sequence (P55055 whole entry, looked up, the tested form may be a part): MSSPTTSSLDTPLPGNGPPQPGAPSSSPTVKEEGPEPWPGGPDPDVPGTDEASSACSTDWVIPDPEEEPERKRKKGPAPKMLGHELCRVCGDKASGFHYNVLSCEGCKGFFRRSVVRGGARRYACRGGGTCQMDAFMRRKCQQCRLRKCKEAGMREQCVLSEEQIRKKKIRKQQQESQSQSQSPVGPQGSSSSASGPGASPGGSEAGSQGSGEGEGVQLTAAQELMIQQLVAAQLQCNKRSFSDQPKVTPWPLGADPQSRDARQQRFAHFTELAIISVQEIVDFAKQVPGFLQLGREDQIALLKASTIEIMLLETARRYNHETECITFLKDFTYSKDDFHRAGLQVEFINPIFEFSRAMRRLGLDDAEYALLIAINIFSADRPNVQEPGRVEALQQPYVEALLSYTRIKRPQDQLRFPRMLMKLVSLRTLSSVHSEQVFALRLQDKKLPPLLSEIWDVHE
Oxysterols receptor LXR-alpha (Homo sapiens), sequence (Q13133 whole entry, looked up, the tested form may be a part): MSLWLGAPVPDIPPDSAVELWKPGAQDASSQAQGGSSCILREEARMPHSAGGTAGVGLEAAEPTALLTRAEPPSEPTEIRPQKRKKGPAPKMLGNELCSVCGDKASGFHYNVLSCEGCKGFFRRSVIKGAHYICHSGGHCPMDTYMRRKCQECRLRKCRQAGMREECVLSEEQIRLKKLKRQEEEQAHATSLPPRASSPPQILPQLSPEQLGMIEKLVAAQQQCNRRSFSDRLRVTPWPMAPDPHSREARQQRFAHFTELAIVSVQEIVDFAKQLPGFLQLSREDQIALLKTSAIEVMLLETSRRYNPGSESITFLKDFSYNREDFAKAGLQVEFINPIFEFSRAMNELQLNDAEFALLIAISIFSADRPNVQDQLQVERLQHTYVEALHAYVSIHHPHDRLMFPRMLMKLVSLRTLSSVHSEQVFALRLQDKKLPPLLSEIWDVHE
Bile acid receptor (Homo sapiens), sequence (Q96RI1 whole entry, looked up, the tested form may be a part): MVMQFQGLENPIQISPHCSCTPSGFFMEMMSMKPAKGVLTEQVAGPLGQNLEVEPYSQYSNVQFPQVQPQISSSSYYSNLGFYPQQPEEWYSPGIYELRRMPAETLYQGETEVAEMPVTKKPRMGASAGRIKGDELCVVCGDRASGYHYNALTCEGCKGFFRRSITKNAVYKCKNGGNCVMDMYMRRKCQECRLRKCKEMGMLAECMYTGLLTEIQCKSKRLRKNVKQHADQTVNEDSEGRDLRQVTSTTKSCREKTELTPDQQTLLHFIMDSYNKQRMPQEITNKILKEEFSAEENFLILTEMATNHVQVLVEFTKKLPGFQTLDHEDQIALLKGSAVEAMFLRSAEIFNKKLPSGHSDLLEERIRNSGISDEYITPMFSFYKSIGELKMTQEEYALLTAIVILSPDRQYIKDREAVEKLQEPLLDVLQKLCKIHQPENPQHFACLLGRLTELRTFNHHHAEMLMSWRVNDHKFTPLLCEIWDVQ
Steroid hormone receptor ERR1 (Homo sapiens), sequence (P11474 whole entry, looked up, the tested form may be a part): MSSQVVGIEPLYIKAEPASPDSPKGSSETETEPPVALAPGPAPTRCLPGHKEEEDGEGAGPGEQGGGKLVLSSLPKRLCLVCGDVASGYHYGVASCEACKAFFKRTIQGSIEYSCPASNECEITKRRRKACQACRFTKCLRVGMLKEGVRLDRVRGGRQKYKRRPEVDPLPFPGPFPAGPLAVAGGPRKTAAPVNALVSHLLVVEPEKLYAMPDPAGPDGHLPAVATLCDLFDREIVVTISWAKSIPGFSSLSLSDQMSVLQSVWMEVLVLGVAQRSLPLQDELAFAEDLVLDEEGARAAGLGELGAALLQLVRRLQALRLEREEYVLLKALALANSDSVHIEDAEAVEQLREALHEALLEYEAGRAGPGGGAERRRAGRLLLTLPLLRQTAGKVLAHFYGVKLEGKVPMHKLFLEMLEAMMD
X-box-binding protein 1 (Homo sapiens), sequence (P17861 whole entry, looked up): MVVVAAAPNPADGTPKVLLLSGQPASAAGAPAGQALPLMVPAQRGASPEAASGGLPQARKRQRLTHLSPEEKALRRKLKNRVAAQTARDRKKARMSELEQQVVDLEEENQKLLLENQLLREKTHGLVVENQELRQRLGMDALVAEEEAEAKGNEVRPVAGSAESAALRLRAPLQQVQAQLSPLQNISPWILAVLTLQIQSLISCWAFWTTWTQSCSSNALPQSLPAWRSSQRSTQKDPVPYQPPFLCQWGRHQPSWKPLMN
Estrogen-related receptor gamma (Homo sapiens), sequence (P62508 whole entry, looked up, the tested form may be a part): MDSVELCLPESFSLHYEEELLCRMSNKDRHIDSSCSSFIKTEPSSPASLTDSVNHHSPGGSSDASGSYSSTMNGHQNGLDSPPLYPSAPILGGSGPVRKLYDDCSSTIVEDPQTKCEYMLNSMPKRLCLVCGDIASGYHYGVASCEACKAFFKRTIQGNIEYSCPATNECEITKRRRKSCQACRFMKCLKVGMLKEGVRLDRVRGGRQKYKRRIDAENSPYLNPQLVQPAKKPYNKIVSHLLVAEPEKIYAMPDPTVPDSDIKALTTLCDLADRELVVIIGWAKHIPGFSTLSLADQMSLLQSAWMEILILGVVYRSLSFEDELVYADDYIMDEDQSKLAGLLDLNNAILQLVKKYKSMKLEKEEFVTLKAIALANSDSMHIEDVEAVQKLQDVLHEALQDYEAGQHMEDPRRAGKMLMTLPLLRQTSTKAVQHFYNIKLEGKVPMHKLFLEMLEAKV

O=S(=O)(O)c1ccccc1C=Cc1ccc(-c2ccc(C=Cc3ccccc3S(=O)(=O)O)cc2)cc1
active: [1] 32.4 µM | [2] 57.8 µM
inactive: [3] | [4] | [5] | [6] | [7] | [8] | [9] | [10] | [11] | [12]

O=S(=O)(O)c1cc(S(=O)(=O)O)c2ccc3c(S(=O)(=O)O)cc(S(=O)(=O)O)c4ccc1c2c43
inactive: [1] | [2] | [3] | [4] | [13] | [5] | [6] | [8] | [14] | [15] | [16] | [9] | [10] | [12]

C1CN(SSN2CCOCC2)CCO1
inactive: [1] | [2] | [3] | [4] | [13] | [5] | [6] | [17] | [18] | [9] | [11] | [12]

C=CC(C)(CCC=C(C)C)OC(=O)C(C)C (stereo not given)
active: [4] 38 µM
inactive: [1] | [2] | [3] | [5] | [6] | [7] | [18] | [16] | [10] | [11] | [12]

CC(=O)OCC(=O)[C@@]12N=C(C)O[C@@H]1C[C@H]1[C@@H]3CCC4=CC(=O)C=C[C@]4(C)[C@H]3[C@@H](O)C[C@@]12C
active: [3] 25 µM | [7] 0.0827 µM | [10] 17.1 µM
inactive: [1] | [2] | [4] | [5] | [6] | [19] | [18] | [14] | [9] | [11] | [12]

CCCCCCCCc1ccc(Nc2ccc(CCCCCCCC)cc2)cc1
active: [3] 19.8 µM
inactive: [1] | [2] | [4] | [13] | [5] | [6] | [17] | [8] | [18] | [15] | [9] | [10] | [11] | [12]

Cc1ccc2oc(=O)ccc2c1
inactive: [1] | [2] | [3] | [4] | [5] | [6] | [19] | [14] | [15] | [9] | [10] | [11] | [12]

C=CC=CC=CCCCCC
inactive: [1] | [2] | [3] | [4] | [13] | [5] | [18] | [15] | [16] | [9] | [10] | [11] | [12]
